PABP1 MLLE inh: inhibitors of microRNA-mediated deadenylation, human PABP1 MLLE binding | P11940 | GST-MLLE / FITC-PAM2 fluorescence polarization | inhibition, % at 20 µM | 360,000 tested, 0.36% active; in the data active = inhibition above about 35%, passing the limit was not always enough
PABP FP inh: PABP-poly(A) binding inhibition. P11940. PABP-poly(A) RNA binding, fluorescence polarization. calls only at 35 µM. 290,000 tested, 1% active;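 note: calls also rest on retests at 20 µM and on dose response follow-up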
eIF4H FP inh: inhibitors of RNA binding by human eIF4H. Q15056. eIF4H fluorescence polarization binding assay. inhibition, % at 35 µM. 290,000 tested, 0.94% active. AID 2012;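 note: calls also rest on retests at 20 µM and on dose response follow-up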
PHOSPHO1 inh: inhibitors of human PHOSPHO1 phosphatase. recombinant PHOSPHO1, absorbance phosphatase assay. inhibition, % at 13.3 µM. 290,000 tested, 1.1% active; in the data active = inhibition above about 60%
Target sequence (Q8TCT1 whole entry, looked up): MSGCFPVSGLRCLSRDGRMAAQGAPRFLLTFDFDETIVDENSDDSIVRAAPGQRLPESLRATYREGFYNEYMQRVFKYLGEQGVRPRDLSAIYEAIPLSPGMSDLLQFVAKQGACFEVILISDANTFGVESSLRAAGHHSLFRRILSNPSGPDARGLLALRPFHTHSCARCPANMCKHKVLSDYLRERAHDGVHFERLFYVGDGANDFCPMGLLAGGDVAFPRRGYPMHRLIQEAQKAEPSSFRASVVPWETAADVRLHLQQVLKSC
HMGR II inh: inhibitors of class II HMG-CoA reductase from Enterococcus faecalis. inhibition, % at 10 µM. purified E. faecalis HMGR, NADPH absorbance 340 nm kinetic. 190,000 tested, 0.41% active. AID 1066;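 active = inhibition above a set limit, the median over all tested compounds plus 3 SD, cut at about 9.5% in these data; inconclusive = no clear call, values can overlap the other calls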;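 note: enzyme runs in reverse so mevalonate oxidation gives rising NADPH absorbance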
Each line names hits and unclear results; the compound was inactive in the other large screens. Shown are actives, neighbours in structure and some others; about 2.4% of the full set was active somewhere. Unless noted, the rule behind the calls is not given here.

COc1ccc2nc(-n3c(O)c(C4=c5ccccc5=NC4=O)[nH]c3=S)sc2c1	PABP FP inh active, eIF4H FP inh 62
COc1ccc(S(=O)(=O)C(C#N)c2nc3ccccc3nc2N2CCC(C)CC2)cc1 (configuration not stated)	PABP FP inh active, eIF4H FP inh 64, PHOSPHO1 inh 100 (no result: PABP1 MLLE inh, HMGR II inh)
O=C(COC(=O)C1CCN(S(=O)(=O)c2cc([N+](=O)[O-])ccc2Cl)CC1)Nc1ncc(Cl)cc1Cl	PABP FP inh active, eIF4H FP inh 69.7
N#CCC(=O)Nc1ccc(C(=O)OCC(=O)N2CCN(C(=O)c3ccco3)CC2)cc1	none (no result: PABP FP inh, eIF4H FP inh, PHOSPHO1 inh, HMGR II inh)
C[C@H](CO)N1C[C@H](C)[C@@H](CN(C)C(=O)Nc2ccc3c(c2)OCO3)Oc2ccc(NC(=O)Nc3ccc4c(c3)OCO4)cc2C1=O	none (no result: PABP FP inh, eIF4H FP inh, PHOSPHO1 inh, HMGR II inh)
COC(=O)Nc1sc2c(c1C(=O)NC1CC1)CCCCCC2	PHOSPHO1 inh 88
O=[N+]([O-])c1cccc(COc2cccc(CN3CCCCC3)c2)c1	none (no result: PABP FP inh, eIF4H FP inh, PHOSPHO1 inh, HMGR II inh)
CC[n+]1c(/C=C(/C)SC)sc2ccccc21	PABP1 MLLE inh 46
CC(C)C(NC(=O)c1ccccc1)C(=O)NC1=NCCS1 (configuration not stated)	PABP1 MLLE inh 44
CCN(CC)C(=S)NC(=O)c1ccc(F)cc1	none
O=C(CSc1nnc2c(n1)[nH]c1ccccc12)Nc1ccc2c(c1)OCO2	PABP1 MLLE inh 37, PHOSPHO1 inh 78
CCOCCCNC(=O)c1ccc(N2CCCC2)c(NS(=O)(=O)c2ccc(C)cc2)c1	none
CC1(C)CC(=O)C=C(Nc2ccccc2N)C1	none (no result: HMGR II inh)
Cn1c(CSc2nc3ccccc3s2)n[nH]c1=S	PHOSPHO1 inh 73
COc1ccc(CNc2nc3ccccc3n2C)c(OC)c1	none
O=C(O)CCCCCCC1C(=O)NC(=O)N1CCC(O)C1CCCCC1 (configuration not stated)	HMGR II inh 17
COc1ccc(CCNC(=S)Nc2ccc(OC)cc2)cc1	none
O=C(NC(=S)Nc1ccc(S(=O)(=O)Nc2nccs2)cc1)c1cccnc1	PABP1 MLLE inh 41
CCc1cccc(NC(=O)Cn2c(=O)c3cccn3c3ccccc32)c1	none (no result: HMGR II inh)
CCC1CCCCN1S(=O)(=O)c1ccc(NC(=O)c2snnc2C)cc1 (configuration not stated)	none (no result: HMGR II inh)
COc1ccc(-n2nc3ccc(N)cc3n2)cc1Cl	PABP FP inh active, eIF4H FP inh 55.3 (no result: HMGR II inh)
Cn1ccs/c1=N\C(=O)Nc1cccc(C(F)(F)F)c1	none (no result: PHOSPHO1 inh, HMGR II inh)
CCN(Cc1ccccc1)S(=O)(=O)c1cc(C(=O)NCCCN(C)C)ccc1OC	HMGR II inh 11.7
O=C(O)c1ccc(N2CCCS2(=O)=O)cc1	none (no result: HMGR II inh)
O=C(CSc1nnc(-c2ccccc2)n1-c1ccccc1)c1cccs1	none
O=C(N/N=C1\CCc2ccccc21)c1ccc(O)cc1	HMGR II inh 12
CCCCCCC1CC(=CN(C)C)C(=O)O1 (configuration not stated)	none (no result: PABP FP inh, eIF4H FP inh, PHOSPHO1 inh, HMGR II inh)
CCCn1c2ccccc2c2nnc(SC(CC)C(=O)Nc3sc4c(c3C#N)CCCC4)nc21 (configuration not stated)	PHOSPHO1 inh 61.3
COc1ccc(NC(=O)CN2C(=O)COc3ccc(S(=O)(=O)N4CCCCCC4)cc32)cc1	PHOSPHO1 inh 64 (no result: HMGR II inh)
CCN(CC)S(=O)(=O)c1cc(C(=O)O)ccc1OC	none (no result: HMGR II inh)
COc1ccc(NS(=O)(=O)c2ccc(NC(=O)c3cnn4c(C(F)F)cc(-c5ccc(C)cc5)nc34)cc2)cc1	none (no result: PABP1 MLLE inh)
O=C(CSc1ncn(-c2ccccc2)n1)Nc1ccc2c(c1)OCO2	PHOSPHO1 inh 82
COc1ccc(-c2cc3ccccc3n2CC(O)Cn2nc(C)cc2C)cc1 (configuration not stated)	PABP FP inh active, eIF4H FP inh 77.7
COc1cc(C2CC(=O)N3CN(Cc4ccco4)CSC3=C2C#N)ccc1OCc1ccccc1 (configuration not stated)	none
CCN(CC)C(C)C#CCC(c1ccccc1)c1ccccc1 (configuration not stated)	none (no result: PABP1 MLLE inh, HMGR II inh)
CCOC(=O)CN(C)C(=O)CCc1nnc(-c2ccc(-c3ccccc3)cc2)o1	none (no result: HMGR II inh)
NS(=O)(=O)c1ccc(NC(=O)C2(c3ccccc3)CCCC2)cc1	PABP FP inh active, eIF4H FP inh inconclusive
CC(=O)Nc1ccc(Nc2ccc3c4c(cc(=O)n3C)-c3ccccc3C(=O)c24)cc1	PABP1 MLLE inh 65
O=[N+]([O-])c1cc(-c2ccccc2)cc([N+](=O)[O-])c1O	none (no result: PABP FP inh, eIF4H FP inh, PHOSPHO1 inh, HMGR II inh)
O=c1c2c(nc3cc(-c4ccc(Cl)cc4)[nH]n13)CCS2	PABP FP inh active, eIF4H FP inh inconclusive
CC1(C)N=C(SCC(=O)Nc2ccccc2)C(c2ccc(Cl)cc2)=N1	PABP1 MLLE inh 44
Cc1cc(NC(=O)CCC(=O)N(CC(=O)NC2CCCC2)c2ccccc2)no1	HMGR II inh 10
S=C1NCCNC(=S)NCCOCCOCCN1	eIF4H FP inh active
C1COCCNCCOCCOCCOCCN1	none
Cc1ccc2c(c1)sc1nncn12	none (no result: PABP FP inh, eIF4H FP inh, PHOSPHO1 inh, HMGR II inh)
COc1cccc(/C=C2\SC(=O)N(CC(=O)NC3C=CS(=O)(=O)C3)C2=O)c1 (configuration not stated)	PABP1 MLLE inh 41.5 (no result: HMGR II inh)
CCOC(=O)C1=C(CSc2nc(-c3ccccc3)ccc2C#N)OC(N)=C(C#N)C1c1ccc(OC)cc1 (configuration not stated)	PABP FP inh inconclusive, eIF4H FP inh inconclusive
N#Cc1c(NC(=O)CSc2nc(N)cc(=O)[nH]2)sc2c1CCCC2	none
c1ccc(-c2csc(NC3=NCCCCC3)n2)cc1	PABP FP inh active, eIF4H FP inh 2.5
Cc1ccc(-c2nnn(CC(=O)NC3CCCc4ccccc43)n2)cc1 (configuration not stated)	PHOSPHO1 inh 62.3
Cc1noc(C)c1COc1ccccc1C(=O)N(C)CC(=O)Nc1ccc(F)c(F)c1F	none (no result: PABP FP inh, eIF4H FP inh, PHOSPHO1 inh, HMGR II inh)
CCOC(=O)c1sc2nc(C)n(N)c(=O)c2c1C	PHOSPHO1 inh 63
CCN1CCN(CCNC(=O)c2cc(Cl)c(NC(=O)C3=C(C)OCCS3)cc2OC)CC1	none (no result: HMGR II inh)
CCN=c1scc(C)n1/N=C/c1cc(Br)c(O)c(Br)c1	none
O=C(COC(=O)Cc1ccc(Cl)cc1)NCc1cccs1	none (no result: PABP FP inh, eIF4H FP inh, PHOSPHO1 inh, HMGR II inh)
O=S(=O)(c1cccs1)N1CN(Cc2cccs2)c2nc3ccccc3nc21	none
O=C(c1cn(-c2ccccc2)nc1-c1cccnc1)N1CCCC(C(F)(F)F)C1 (configuration not stated)	none (no result: PABP FP inh, eIF4H FP inh, PHOSPHO1 inh, HMGR II inh)
Cn1c2ccccc2c2cc(/C=N/NC(=O)c3cc(O)ccc3O)ccc21	PABP FP inh active, eIF4H FP inh 86.0 (no result: HMGR II inh)
CC(=O)Nc1ccc(S(=O)(=O)N2CCC(C(=O)O)(c3ccccc3)CC2)cc1	none (no result: HMGR II inh)
